Bioassay records: PubChem, NMMLSC
Shown are actives, neighbours in structure and some others; about 3.5% of the full set was active somewhere.
Anthrax LF inh2: blocks Bacillus anthracis lethal factor protease; P15917; multiplex microsphere protease cleavage assay, LF; inhibition, % at 10 µM; hit rate 0.12% among 360,000; also: plate controls were buffer without enzyme for full effect and enzyme alone for no effect
Target sequence (P15917 whole entry, looked up): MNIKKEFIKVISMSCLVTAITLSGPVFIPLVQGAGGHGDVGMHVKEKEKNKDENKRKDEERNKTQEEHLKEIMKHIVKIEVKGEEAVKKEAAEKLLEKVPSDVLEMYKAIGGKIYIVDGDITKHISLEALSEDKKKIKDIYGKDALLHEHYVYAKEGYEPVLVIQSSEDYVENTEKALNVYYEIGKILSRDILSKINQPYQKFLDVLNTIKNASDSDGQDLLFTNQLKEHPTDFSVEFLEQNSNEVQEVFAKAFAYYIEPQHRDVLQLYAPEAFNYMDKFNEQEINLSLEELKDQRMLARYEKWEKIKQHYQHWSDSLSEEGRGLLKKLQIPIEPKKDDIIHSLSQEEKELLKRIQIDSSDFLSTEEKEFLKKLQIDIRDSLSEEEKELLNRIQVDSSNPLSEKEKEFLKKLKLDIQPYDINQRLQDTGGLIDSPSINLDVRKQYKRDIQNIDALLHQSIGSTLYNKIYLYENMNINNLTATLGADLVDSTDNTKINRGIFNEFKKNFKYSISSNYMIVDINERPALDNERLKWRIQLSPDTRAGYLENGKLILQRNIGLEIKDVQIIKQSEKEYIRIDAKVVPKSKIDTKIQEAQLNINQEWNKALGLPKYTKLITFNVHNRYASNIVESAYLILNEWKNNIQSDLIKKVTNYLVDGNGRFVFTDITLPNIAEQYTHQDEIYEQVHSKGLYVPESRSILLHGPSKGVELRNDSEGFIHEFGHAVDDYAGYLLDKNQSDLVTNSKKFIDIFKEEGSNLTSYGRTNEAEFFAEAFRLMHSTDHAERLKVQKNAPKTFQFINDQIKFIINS
BoNT-A LC inh2: inhibitors of Botulinum neurotoxin A light chain protease; inhibition, % at 10 µM; multiplex microsphere protease substrate cleavage, flow cytometry; hit rate 0.17% among 360,000; also: plate controls were buffer without enzyme for full effect and enzyme alone for no effect
BoNT F protease: blocks Botulinum neurotoxin F light chain protease | inhibition, % at 10 µM | Multiplex microsphere protease cleavage assay, flow cytometry | AID 588497 | hit rate 0.22% among 360,000; in the data active = inhibition above about 35%, passing the limit was not always enough; inconclusive = no clear call, values can overlap the other calls; also: plate controls were buffer without enzyme for full effect and enzyme alone for no effect
Bead autofluor: flagged as autofluorescent in microsphere protease counterscreen; compound autofluorescence counterscreen, microsphere flow cytometry; hits give high values; fluorescence intensity (no concentration beside the values); hit rate 3.1% among 360,000; AID 624483; in the data active = fluorescence intensity above about 16000; inconclusive = no clear call, values can overlap the other calls
Active calls of the source: *. Rule as the data show it, unless noted: active = inhibition above about 30%; inconclusive = no clear call, values can overlap the other calls; inactive = below that.

Screening CCOC(=O)C1=NN(C(=O)COc2ccccc2)C(O)(c2ccc(Br)cc2)C1 (stereo not drawn) returned Anthrax LF inh2 0, BoNT-A LC inh2 0, BoNT F protease -7 and Bead autofluor 4085.
Screening Cc1cc2ncn(CCOc3ccccc3C#N)c2cc1C returned Anthrax LF inh2 -10, BoNT-A LC inh2 0, BoNT F protease -15 and Bead autofluor 2829.
CSc1nc2ccc(Nc3nc(N4CCOCC4)nc(N4CCOCC4)n3)cc2s1 was read as Anthrax LF inh2 -3, BoNT-A LC inh2 -1, BoNT F protease -1 and Bead autofluor 23477*.
`O=C(N[C@@H](Cc1ccccc1)C(=O)OCc1ccccc1)c1nc[nH]c1C(=O)N1CCNCC1` gave Anthrax LF inh2 -4, BoNT-A LC inh2 0, BoNT F protease -3 and Bead autofluor 4233.
For CCc1ccc([C@H]2[C@@H]3C(=O)C[C@@H]4C(=O)N(Cc5ccccc5)C(=O)[C@@H]4[C@@H]3CN2S(=O)(=O)c2ccc(C)cc2)cc1 the results were Anthrax LF inh2 2, BoNT-A LC inh2 -2, BoNT F protease 4 and Bead autofluor 6722.
`O=C(CN1C(=O)NC2(CCCC2)C1=O)NNC(=O)c1ccccc1F` gave Anthrax LF inh2 -2, BoNT-A LC inh2 0, BoNT F protease -1 and Bead autofluor 3943.
Screening FC(F)(F)c1nnc2sc(-c3ccncc3)nn12 returned Anthrax LF inh2 -5, BoNT-A LC inh2 inconclusive, BoNT F protease 2 and Bead autofluor 19007*.
`COc1ccc(CCNc2ccncn2)cc1` gave Anthrax LF inh2 -10, BoNT-A LC inh2 0, BoNT F protease 2 and Bead autofluor 5963.
`CN(C)c1nc2n(c(=O)n1)C(C#N)CS2` (stereo not drawn) gave Anthrax LF inh2 2, BoNT-A LC inh2 0, BoNT F protease -2 and Bead autofluor 16338*.
For CCN(CC)CCCNC(=O)CC1Oc2ccc(C)cc2NC1=O (stereo not drawn) the results were Anthrax LF inh2 0, BoNT-A LC inh2 1, BoNT F protease -5 and Bead autofluor 5852.
`O=C(COC(=O)c1ccccc1NS(=O)(=O)c1cccs1)NC1CCCCC1` gave Anthrax LF inh2 0, BoNT-A LC inh2 5, BoNT F protease 45* and Bead autofluor 2759.
For CCOC(=O)c1c(C)[nH]c(C(=O)OCC(=O)Nc2cc(Cl)ccc2OC)c1C the results were Anthrax LF inh2 -5, BoNT-A LC inh2 -3, BoNT F protease -5 and Bead autofluor 16877*.
COc1ccc(NC(=O)C2CC(c3cc(OC)c(OC)c(OC)c3)=NO2)cc1OC (stereo not drawn) was read as Anthrax LF inh2 -2, BoNT-A LC inh2 5, BoNT F protease 1 and Bead autofluor 21486*.
For CCOC(=O)/C=C1\SCC(=O)N1CC(=O)Nc1ccc(OC)c(OC)c1 the results were Anthrax LF inh2 1, BoNT-A LC inh2 -1, BoNT F protease -3 and Bead autofluor 3678.
Screening COC(=O)CC1COc2ccccc2N1C(=O)c1ccc(OC)cc1 (stereo not drawn) returned Anthrax LF inh2 1, BoNT-A LC inh2 inconclusive, BoNT F protease 0 and Bead autofluor 21654*.
Screening Cc1noc(C)c1C(=O)OCC(=O)c1c[nH]c2ccccc12 returned Anthrax LF inh2 53*, BoNT-A LC inh2 47*, BoNT F protease 22 and Bead autofluor 14479.
For O=C(CCC1CCN(C(=O)c2cc(C(F)(F)F)ccc2Cl)CC1)NC1CC1 the results were Anthrax LF inh2 -1, BoNT-A LC inh2 0, BoNT F protease -2 and Bead autofluor 4206.
For Nc1ccc(C(O)(C(F)(F)F)C(F)(F)F)cc1 the results were Anthrax LF inh2 0, BoNT-A LC inh2 0, BoNT F protease 0 and Bead autofluor 16402*.
`Cc1nnc(SCC(=O)N2CC(=O)Nc3ccccc32)n1Cc1ccccc1` gave Anthrax LF inh2 1, BoNT-A LC inh2 0, BoNT F protease -20 and Bead autofluor 3667.
`O=C(c1ccccc1)c1nc2ccccc2n(CCCn2c(=O)c(C(=O)c3ccccc3)nc3ccccc32)c1=O` gave Anthrax LF inh2 6, BoNT-A LC inh2 1, BoNT F protease 0 and Bead autofluor 16402*.
COc1ccc(C2C(C(=O)c3cccs3)=C(O)C(=O)N2c2nnc(C)s2)cc1OC (stereo not drawn) was read as Anthrax LF inh2 7, BoNT-A LC inh2 2, BoNT F protease 5 and Bead autofluor 7571.
For COc1ccc(-n2cccc2C=O)cc1 the results were Anthrax LF inh2 -1, BoNT-A LC inh2 -1, BoNT F protease -5 and Bead autofluor 2784.
`CCn1cc(C(=O)NCCCN2CCCC2)c(=O)c2cc(S(=O)(=O)N3CCc4ccccc4C3)ccc21` gave Anthrax LF inh2 -3, BoNT-A LC inh2 0, BoNT F protease -6 and Bead autofluor 6193.
O=C1C(c2ccc(F)cc2)N(C2CCCCC2)C(=O)CN1C1CCCC1 (stereo not drawn) was read as Anthrax LF inh2 1, BoNT-A LC inh2 0, BoNT F protease 4 and Bead autofluor 9764.
For Cc1cc(C(=O)NCc2ccccc2)no1 the results were Anthrax LF inh2 -16, BoNT-A LC inh2 13, BoNT F protease 17 and Bead autofluor 15472.
